Assay outcomes deposited in PubChem BioAssay by National Center for Advancing Translational Sciences (NCATS).
Hits are enriched below; roughly 20% of the tested compounds scored in any of these assays.
HCMV antiviral = qHTS Assay for inhibitors of the human cytomegalovirus (HCMV); HFF cells, HCMV-luciferase reporter, 72 h; stronger effect = lower value; activity change, negative = inhibition, % at 57.5 µM; hit rate 4.5% among 410,000; AID 1259415, 2018; in the data active = activity change below about -60%; inconclusive = no clear call, values can overlap the other calls; inactive = above about -39%; note: % is set by controls: 0 for no effect and ±100 for the full control effect
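Human foreskin fibroblasts infected with luciferase-reporter HCMV at MOI 1 PFU/cell, compounds at two doses. Luciferase measured 72 h post infection; normalized to buffer-only basal and Salinomycin (10uM) controls.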
Pf growth 48h = Primary qHTS for delayed death inhibitors of the malarial parasite plastid, 48 hour incubation | P. falciparum luciferase growth in erythrocytes, 48 h | AID 504832, 2011 | Potency, µM (titrated, usually from 28.7 µM), for inactives: at the top dose activity change, negative = inhibition, actives largely listed as inhibitors | hit rate 5.9% among 310,000; note: potency is the fitted concentration of half-maximal effect; % is set by controls: 0 for no effect and ±100 for the full control effect
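Erythrocytes infected with P. falciparum carrying an integrated firefly luciferase reporter (2% hematocrit, 0.1% parasitemia final) were exposed to compounds in RPMI 1640 with 0.5% Albumax at 37 C, 5% CO2. Growth inhibition was scored as reduced luminescence.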
Shiga toxin inh = A qHTS for Small Molecule Inhibitors of Shiga Toxin | Vero cells, Shiga toxin protein synthesis inhibition reporter | inhibition, % at 38.7 µM | hit rate 9.2% among 290,000 | AID 2315, 2010; in the data active = inhibition mostly above about 28%, no sharp cut-off; inactive = mostly below about 43%; note: 0% is about no effect
CHX counter = Cycloheximide Counterscreen for Small Molecule Inhibitors of Shiga Toxin; max response, %; cell reporter, cycloheximide protein synthesis inhibition counterscreen; hit rate 12% among 300,000; in the data active = max response mostly above about 13%, no sharp cut-off; inactive = mostly below about 14%; note: read at 38.3 µM for the half of the compounds with a filed dose; 0% is about no effect
Pf growth 96h = Primary qHTS for delayed death inhibitors of the malarial parasite plastid, 96 hour incubation | P. falciparum luciferase reporter growth, 96 h | Potency, µM (titrated, usually from 28.7 µM), for the others: top-dose activity change, negative = inhibition, usual class: inhibitors | hit rate 6.9% among 320,000 | AID 504834, 2011; note: potency is the fitted concentration of half-maximal effect; % is set by controls: 0 for no effect and ±100 for the full control effect
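Cell-based qHTS: luciferase-tagged P. falciparum in erythrocytes (2% hematocrit, 0.05% parasitemia final) incubated with compounds for 96 hours, 37 C, 5% CO2; luciferase detection reagent then added and luminescence measured.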
Numbers without * were called inactive; i = inactive; ? = inconclusive; . = not tested or not shown; [ ] = dose if it differs, or a comment. Unless noted, calls come from the whole dose curve; as a rule, active = well fitted inhibition curve with a large enough effect; inconclusive = small, poorly fitted or top-dose-only effect, or another doubt; inactive = no such curve, though single readings can be large or run the other way.

SMILES	HCMV antiviral	Pf growth 48h	Shiga toxin inh	CHX counter	Pf growth 96h
Cc1ccc(O)c(/C=N/NC(=O)CN2CCCC2)c1	-3.9	?	26.0	-1.6	?
Cc1ccc(C)c(S(=O)(=O)NCCc2csc(-c3ccc(Cl)cc3)n2)c1	-24.5	.	.	.	.
CCOc1ccc(N2C(=O)c3n[nH]c(-c4cccs4)c3C2c2cccc(F)c2)cc1 (centres undefined)	-18.2	.	.	.	.
COc1ccc(NC(=O)Nc2ccc3c(c2)C(=O)N([C@H](C)CO)C[C@H](C)[C@@H](CN(C)C(=O)Nc2ccc(OC)cc2)O3)cc1	48.4	.	.	.	.
O=C(CN1C(=O)c2ccccc2C1=O)NN1C(=O)c2ccccc2C1=O	28.7	28.5%	64.7	39.0	56.5%
COc1ccc(S(=O)(=O)Nc2ccccn2)cc1C(=O)Nc1ccccc1	4.0	12.3%	-1.8	-0.5	?
COc1ccc2[nH]c(C)c(CCN(Cc3cccs3)C(=S)Nc3ccccc3)c2c1	?	0.828µM*	15.3	-0.8	0.415µM*
Cc1c(N=Cc2nc3ccccc3[nH]2)c(=O)n(-c2ccccc2)n1C	1.7	25.6%	89.7*	46.4*	6.9%
COc1ccc(Br)cc1/C=N/NC(=O)c1cccnc1	36.7	-15.6%	-9.6	1.5	234.1%
C=C(C)COc1ccc(-c2ncncc2-c2ccccc2)c(O)c1	-39.6	9.28µM*	1.8	-4.7	13.1µM*
COc1ccc2c(c1OC)C(=O)OC2Nc1nc(-c2cc3cc([N+](=O)[O-])ccc3oc2=O)cs1 (centres undefined)	-27.3	2.5%	-2.9	8.1	i
Cc1ccc(NC(=O)CCSc2nnc3ccccn23)cc1	-10.7	0.1%	31.6	-1.6	-1.6%
COc1ccc(-c2c(C#Cc3ccsc3)c3cc(-c4ccc5[nH]ccc5c4)ccc3n2C)cc1	8.6	?	.	.	?
COC(=O)c1ccc(N2CCOCC2)c(NC(=O)c2ccco2)c1	29.9	41.1%	-10.6	-3.5	?
Cc1ccc(C)c(N2CCN(CCCNC(=O)Cn3cccc3C(=O)c3ccccc3C)CC2)c1	-94.1*	?	-11.5	-5.8	44.4%
N#Cc1c(NC(=O)CSc2nnc(-c3ccncc3)n2CC2CCCO2)sc2c1CCCC2 (centres undefined)	-80.3*	17.1%	-9.3	-5.2	?
COC(=O)c1cc2occc2n1Cc1nc(-c2cccc(Br)c2)oc1C	6.0	.	.	.	.
C/C(=N/NC(=O)c1cc(O)c(O)c(O)c1)c1ccc([N+](=O)[O-])cc1	-1.6	9.28µM*	23.3	5.4	33.3%
Cc1c(NC(=S)Nc2cccc(Cl)c2)c(=O)n(-c2ccccc2)n1C	-33.4	?	19.0	7.2	?
CN(C(=O)CCN1C(=O)/C(=C/c2ccc(F)cc2)SC1=S)C1CCS(=O)(=O)C1 (centres undefined)	13.7	.	.	.	.
O=c1c2c3c(sc2n(CCN2CCOCC2)c(=O)n1C1CCCCC1)CCCCC3	-15.1	.	.	.	.
COc1ccc(C2C(C#N)=C(N)N(c3sc4c(c3C#N)CCCC4)C3=C2C(=O)CC(C)(C)C3)cc1OC (centres undefined)	-2.7	.	-22.7	-7.4	5.22µM*
Cc1ccc(CNc2nc3ccc(Cl)cc3n3cnnc23)cc1	-31.3	.	.	.	.
Cc1nc(NC(=O)c2ccc([N+](=O)[O-])cc2Cl)sc1C(=O)N(C)C	0.9	5.6%	11.7	-2.8	-26.5%
Cc1cc(C(=O)CN2C(=O)C(=O)N(Cc3ccccc3)C2=O)c(C)n1-c1ccc2c(c1)OCCO2	-4.8	?	3.6	8.0	38.4%[5.75 µM]
SMILES	HCMV antiviral	Pf growth 48h	Shiga toxin inh	CHX counter	Pf growth 96h
CCCS(=O)(=O)NC(=O)C1(C)CCN(C(=O)c2cc(C)on2)C1 (centres undefined)	19.2	.	.	.	.
Cc1nc(CS(=O)c2ccccc2)cc(N2CCOCC2)n1 (centres undefined)	8.8	?	-15.0	-4.3	8.28µM*
Cc1ccc(C)c(NC(=S)N2CCN(S(=O)(=O)c3ccccc3)CC2)c1	-71.4*	?	-8.1	6.9	?
O=C(c1ccc2c(c1)OCO2)C1CCCN(Cc2ccc(OC(F)F)cc2)C1 (centres undefined)	-10.7	24.7%	-6.4	0.1	10.4µM*
Clc1ccc(Cn2ccc(C3CC3)n2)cc1	-29.9	87.7%	65.9*	31.2*	97.9%
O=C(NC(=S)NCC1CCCO1)c1ccc(Br)o1 (centres undefined)	27.5	76.0%	67.1	30.1*	-2.9%
Cc1nn(-c2ccc(Cl)c(Cl)c2)c(=O)c2ccccc12	84.4	93.8%	11.9	-4.6	.
O=C(OCc1ccccc1)c1cccnc1Cl	?	24.2%	18.9	10.1	6.8%
CCOC(=O)Cn1nc(/C=C/c2ccc(OC)cc2)ccc1=O	-105.6*	.	.	.	.
CCCCNC(=S)Nc1ccc2nc3n(c(=O)c2c1)CCCCC3	-39.6	12.9%	15.7	21.5*	-18.8%
Cc1ccc(CC(=O)NNC(=O)c2ccncc2)cc1C	-6.0	?	.	.	18.1%
CNC(=O)NC(=O)COc1ccc2oc3c(c2c1)CCCC3	110.5	48.7%	57.8*	22.2*	20.4%
O=C(CSCc1cccc(Cl)c1)N/N=C/c1ccc(OCC(=O)N2CCCCC2)cc1	?	-5.9%	-2.8	13.0*	6.9%
CCOC(=O)c1ccc2c(c1)N(Cc1ccc(F)cc1Cl)C(=O)c1ccccc1S2(=O)=O	2.9	.	.	.	.
Cc1ccc(C(=O)c2cc3ccccc3o2)cc1	15.2	272.4%	93.0*	55.1*	i
COc1cccc(-c2noc(CCCC(=O)N3CCOCC3)n2)c1	-30.4	-0.6%	-7.6	15.5	22.0%
Cc1ccc(/C=C/S(=O)(=O)NCc2ccc(F)cc2)cc1	-33.3	10.4µM*	6.1	12.7	?
COc1cccc(NC(=O)C2CCN(S(=O)(=O)c3cc(-c4noc(C)n4)ccc3C)CC2)c1	-72.4*	.	.	.	.
O=c1c2ccccc2nnn1Cc1ccccc1	-31.0	41.5%	30.0	-1.9	2.0%
COCCNC(=O)c1cccc(OC2CCN(Cc3cccc(SC)c3)CC2)c1	-5.5	2.2%	-8.1	1.0	?
COC(=O)c1ccc(C2C(C#N)=C(C)NC3=C2C(=O)CC(C)(C)C3)cc1 (centres undefined)	26.1	7.6%	-22.2	-4.3	9.28µM*
Cc1ccccc1Cn1c(=O)n(CCC(=O)NCc2ccc3c(c2)OCO3)c(=O)c2ccccc21	?	.	-9.4	-2.0	4.65µM*
COc1ccc(N2CCN(C(CNS(=O)(=O)c3ccc(OC)c(C)c3)c3ccco3)CC2)cc1 (centres undefined)	-28.0	.	.	.	.
COc1ccc(CN(CC(=O)NCCc2ccccc2)C(=O)CCC(=O)Nc2ccccn2)cc1	28.8	-5.4%	-3.0	-0.9	-5.3%
CCOC(=O)c1ccc(NC(=O)COc2ccccc2CNCCc2ccccc2)cc1	-65.4*	?	-17.2	-2.2	?
CCN(CC)CCCNC(=O)CNC(=O)c1nn(-c2ccc(OC)cc2)c(=O)c2ccccc12	-16.2	-13.8%	-3.2	-1.5	9.28µM*
CCOC(=O)CC(=O)CSc1[nH]c(=O)cc(C)c1C#N	27.7	13.8%	11.6	-3.1	-26.6%
COC(=O)C1=C(C)N(Cc2ccccc2)C(=NCCc2cccnc2)N[C@H]1c1ccc(Br)cc1	.	7.38µM*	-12.3	-9.5	40.8%
